LEDGF integ inh – blockers of LEDGF/p75-dependent integrase strand transfer – biochemical, TR-FRET, high throughput, primary screen; inhibition, % at 3.7 µM; HIV-1 integrase (with human LEDGF/p75); TR-FRET IN-LEDGF/p75 DNA integration, Eu/Cy5; actives 0.64% (n = 370,000); AID 743269, 2014;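 active means inhibition above the screen-wide mean plus 3 SD, cut at about 13% in these data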;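 further: signal is the Cy5 over europium emission ratio at 671 and 618 nm; 0% = plate median of compound wells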
PRMT1 inh – PRMT1 methyltransferase inhibitors, primary screen, biochemical, fluorescence polarization. Protein arginine N-methyltransferase 1 (Homo sapiens), Q99873. recombinant PRMT1, activity-based probe fluorescence polarization. inhibition, % at 2.79 µM. actives 1.3% (n = 370,000);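 active means inhibition above about 21% made by adding two undisclosed values, limit read from the data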
UHRF1 binding – UHRF1 methylated DNA binding inhibitors, primary screen, counter-screen for MBD2 inhibitor project, biochemical, TR-FRET, human UHRF1, single concentration; E3 ubiquitin-protein ligase UHRF1 (Homo sapiens), Q96T88; actives 0.75% (n = 370,000); AID 687016, 2013; UHRF1 binding to methylated oligo; inhibition, % at 4.4 µM; in the data active means inhibition above about 21%;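 further: UHRF1 SRA domain binding a hemimethylated CpG hairpin DNA probe; 0% = median of test compound wells and 100% = reference inhibitor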
MBD2 DNA inh – inhibitors of MBD2 binding to methylated DNA, primary screen, biochemical, TR-FRET, DNA-binding domain, human. actives 0.31% (n = 370,000). MBD2 binding to methylated oligonucleotide. Methyl-CpG-binding domain protein 2 (Homo sapiens), Q9UBB5. inhibition, % at 4.4 µM; in the data active means inhibition above about 13%
Target sequence (Q9UBB5 whole entry, looked up, the tested form may be a part): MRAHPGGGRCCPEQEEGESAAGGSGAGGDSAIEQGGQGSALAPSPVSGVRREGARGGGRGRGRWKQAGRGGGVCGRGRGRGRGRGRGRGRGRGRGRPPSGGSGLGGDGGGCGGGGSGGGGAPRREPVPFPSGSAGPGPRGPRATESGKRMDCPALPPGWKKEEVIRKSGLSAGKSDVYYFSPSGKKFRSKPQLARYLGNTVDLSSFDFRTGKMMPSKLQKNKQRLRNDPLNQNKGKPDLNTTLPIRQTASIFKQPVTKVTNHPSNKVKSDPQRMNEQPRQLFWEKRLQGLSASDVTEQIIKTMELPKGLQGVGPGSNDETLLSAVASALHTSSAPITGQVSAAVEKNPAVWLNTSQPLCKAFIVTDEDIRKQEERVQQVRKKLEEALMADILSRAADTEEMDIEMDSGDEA
* hit, by the source's call. A selection: hits, their analogues and other compounds. The true share with any hit is near 2.5%.

How did O=c1[nH][nH]c2c1[C@@H](c1ccc(F)cc1)O[C@H](CCc1ccccc1)C2 do in these assays?
LEDGF integ inh: 3; PRMT1 inh: -3; UHRF1 binding: 29*; MBD2 DNA inh: -6

What do the screens show for `CC1(C2CC2)NC(=O)N(CC(=O)N2CCN(c3cccc(C(F)(F)F)c3)CC2)C1=O` (stereo not given)?
LEDGF integ inh: 1; PRMT1 inh: 2; UHRF1 binding: 5; MBD2 DNA inh: -2

What do the screens show for `O=C(N/N=C/c1ccsc1)c1ccc2ccccc2n1`?
LEDGF integ inh: -7; PRMT1 inh: 3; UHRF1 binding: 2; MBD2 DNA inh: 1

What do the screens show for `COc1ccc(O)c(/C=N/c2sc(C)c(C)c2C#N)c1`?
LEDGF integ inh: 3; PRMT1 inh: 24*; UHRF1 binding: 1; MBD2 DNA inh: 3

What do the screens show for `CCCC(=O)c1ccc(OCc2cn(CC(=O)c3ccc(O)cc3)nn2)cc1`?
LEDGF integ inh: 4; PRMT1 inh: 1; UHRF1 binding: 23*; MBD2 DNA inh: 5

What do the screens show for `CC(C)c1nnc(NC(=O)c2nc(S(=O)(=O)Cc3ccccc3F)ncc2Cl)s1`?
LEDGF integ inh: 0; PRMT1 inh: 7; UHRF1 binding: 0; MBD2 DNA inh: 1

What do the screens show for `COc1cc(NC(=O)c2cccnc2)ccc1-c1cc2ccccc2oc1=O`?
LEDGF integ inh: 7; PRMT1 inh: -1; UHRF1 binding: 0; MBD2 DNA inh: 0

What do the screens show for `CCOC(=O)c1nn(-c2ccccc2C)c(=O)c2c(N)scc12`?
LEDGF integ inh: -4; PRMT1 inh: 25*; UHRF1 binding: 4; MBD2 DNA inh: -6

How did CC(C)(C)c1ccc(C(=O)N/C(=C\c2ccco2)C(=O)O)cc1 do in these assays?
LEDGF integ inh: 11; PRMT1 inh: 11; UHRF1 binding: 1; MBD2 DNA inh: -2

What do the screens show for `COc1ccccc1N(CC(=O)NC1CCCCC1)S(=O)(=O)c1cccs1`?
LEDGF integ inh: 5; PRMT1 inh: -3; UHRF1 binding: 4; MBD2 DNA inh: -2

How did Nc1nc(SCC(=O)c2ccc(Cl)cc2)c2ncn(C3OC(CO)C(O)C3O)c2n1 (stereo not given) do in these assays?
LEDGF integ inh: 5; PRMT1 inh: 1; UHRF1 binding: -1; MBD2 DNA inh: 0

Results for COC(=O)CN1CCN(C(=O)c2nocc2C)CC1 ?
LEDGF integ inh: -2; PRMT1 inh: -5; UHRF1 binding: 3; MBD2 DNA inh: -1

What do the screens show for `O=c1c2cc(F)ccc2sn1-c1ccccc1`?
LEDGF integ inh: 1; PRMT1 inh: 89*; UHRF1 binding: 1; MBD2 DNA inh: 1

How did Nc1cccc2cc(-c3ccccc3)oc12 do in these assays?
LEDGF integ inh: -2; PRMT1 inh: -1; UHRF1 binding: -3; MBD2 DNA inh: -2

Results for COc1ccc(C(=O)/C(=C/N(C)C)S(=O)(=O)c2ccccc2)cc1 ?
LEDGF integ inh: 3; PRMT1 inh: -3; UHRF1 binding: 55*; MBD2 DNA inh: 3

Results for CN(Cc1cccc(F)c1)C(=O)C1CC(=O)N(c2ccc3c(c2)OCCO3)C1 (stereo not given) ?
LEDGF integ inh: -4; PRMT1 inh: 0; UHRF1 binding: 60*; MBD2 DNA inh: 5

How did Cc1ccc(COC(=O)c2cccc(S(=O)(=O)N3CCCCC3)c2)cc1 do in these assays?
LEDGF integ inh: 0; PRMT1 inh: 1; UHRF1 binding: 1; MBD2 DNA inh: -2

What do the screens show for `CCOC(=O)C1C(c2ccccc2)C(C(=O)OCC)S(=O)(=O)C(CCN(CC)CC)S1(=O)=O` (stereo not given)?
LEDGF integ inh: -2; PRMT1 inh: 5; UHRF1 binding: 1; MBD2 DNA inh: 7

How did O=C(OCC(=O)N1CCCc2ccccc21)c1ccc(Br)o1 do in these assays?
LEDGF integ inh: -2; PRMT1 inh: 1; UHRF1 binding: -1; MBD2 DNA inh: -5

How did Cc1cccc(S(=O)(=O)NC(=O)C2(C)CCN2C(=O)C/C=C/c2ccccc2)c1 (stereo not given) do in these assays?
LEDGF integ inh: -1; PRMT1 inh: 6; UHRF1 binding: 1; MBD2 DNA inh: 5

Results for COc1ccc(C2=NNC(=O)CC2)cc1 ?
LEDGF integ inh: 2; PRMT1 inh: 0; UHRF1 binding: 23*; MBD2 DNA inh: 0

How did N/C(Cc1ccc(Cl)cc1Cl)=N\OC(=O)Cc1cccs1 do in these assays?
LEDGF integ inh: -6; PRMT1 inh: 3; UHRF1 binding: 58*; MBD2 DNA inh: 3

How did CN1CCN(c2ccc(NC(=O)c3ccc(-c4ccccc4F)o3)cc2)CC1 do in these assays?
LEDGF integ inh: 0; PRMT1 inh: 4; UHRF1 binding: 37*; MBD2 DNA inh: -3

Results for O=C1/C(=C/c2cccnc2)CC/C1=C\c1cccnc1 ?
LEDGF integ inh: -8; PRMT1 inh: 3; UHRF1 binding: 40*; MBD2 DNA inh: -2

Results for COc1ccc(/C=N/NC(=O)c2ccc(N(C)S(=O)(=O)c3ccccc3)cc2)c(OC)c1 ?
LEDGF integ inh: -1; PRMT1 inh: -2; UHRF1 binding: 32*; MBD2 DNA inh: 5

How did Cc1[nH]c(=O)[nH]c(=O)c1S(=O)(=O)NCCc1ccc(S(N)(=O)=O)cc1 do in these assays?
LEDGF integ inh: 0; PRMT1 inh: -3; UHRF1 binding: 21*; MBD2 DNA inh: 5

What do the screens show for `O=C(Nc1ccc(NC(=O)c2cc([N+](=O)[O-])ccc2N2CCOCC2)cc1)c1cccs1`?
LEDGF integ inh: -2; PRMT1 inh: 6; UHRF1 binding: 23*; MBD2 DNA inh: 9

How did CCC(CC)C(=O)N(C)c1c(C)nc2c(OCC=C(C)C)cccn12 do in these assays?
LEDGF integ inh: -2; PRMT1 inh: 3; UHRF1 binding: 2; MBD2 DNA inh: 5

Results for Cc1cc(SCC(=O)c2ccc3c(c2)OCO3)nc2ccccc12 ?
LEDGF integ inh: 1; PRMT1 inh: 0; UHRF1 binding: 1; MBD2 DNA inh: 1

How did S=C1NC[C@H](c2ccccc2)N1CC1CCCCC1 do in these assays?
LEDGF integ inh: 2; PRMT1 inh: -2; UHRF1 binding: 3; MBD2 DNA inh: 0

What do the screens show for `COc1ccc(OCc2nnc(SCC(=O)Nc3ccccc3Cl)o2)cc1`?
LEDGF integ inh: 4; PRMT1 inh: 0; UHRF1 binding: -2; MBD2 DNA inh: -5

Results for CN1C(=O)NC(c2ccccc2[N+](=O)[O-])C2=C1CCCC2=O (stereo not given) ?
LEDGF integ inh: -3; PRMT1 inh: 36*; UHRF1 binding: -22; MBD2 DNA inh: -8
